This is an account of results in PubChem BioAssay AID588790 (National Center for Advancing Translational Sciences (NCATS), 2011).

The campaign covered roughly 1,200 compounds. About 85 (7%) were called active. For the sample, actives were picked, then their nearest neighbours and some compounds at random. Values without a mark were called inactive. Calls follow the shape of the full dose curve.
Potency is read from the fitted curve at half-maximal effect.

For the assay, the target named is Beta-2 adrenergic receptor (Homo sapiens) (UniProt P07550). Briefly: qHTS assay of beta-arrestin-biased ligands of beta2-adrenergic receptor: Hit Validation with GloSensor. As to activation: 0% is about no effect. The conditions noted are these: W9-Glo22F cells, GloSensor cAMP luminescence, beta2AR agonism; activation: at 46.1 µM (top of the series). The procedure, abridged: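 W9-Glo22F cells plated and incubated overnight at 37 deg C, 5% CO2, then compounds pinned in. GloSensor reagent added, 10 min at room temperature, luminescence read.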
Beta-2 adrenergic receptor (Homo sapiens), sequence (P07550 whole entry, looked up): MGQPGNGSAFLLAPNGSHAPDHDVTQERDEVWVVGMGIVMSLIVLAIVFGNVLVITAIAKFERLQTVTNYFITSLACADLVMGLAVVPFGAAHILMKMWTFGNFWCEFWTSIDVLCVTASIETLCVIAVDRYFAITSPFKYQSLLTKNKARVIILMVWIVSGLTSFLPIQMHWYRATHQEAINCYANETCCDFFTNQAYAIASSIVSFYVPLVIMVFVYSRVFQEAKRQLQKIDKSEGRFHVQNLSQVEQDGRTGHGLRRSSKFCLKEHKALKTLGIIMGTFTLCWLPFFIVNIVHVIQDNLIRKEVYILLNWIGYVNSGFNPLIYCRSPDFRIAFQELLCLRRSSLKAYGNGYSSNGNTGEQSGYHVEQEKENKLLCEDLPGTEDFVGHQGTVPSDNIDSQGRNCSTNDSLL
Take `Cc1ccc(CONC(=O)c2ccccc2Cl)cc1`: the “activation” value is 0.306%. In the case of `O=C(Oc1cccc2cccnc12)c1ccc2c(c1)OCCO2`, the “activation” value was -1.16%.

With `O=C(NCCN1CCOCC1)c1cc(Br)ccc1Cl`, the “activation” value is -1.16%. Still for that read-out and setting: the result for `NC(=S)N/N=C1\CCOc2ccc(F)cc21` reads 0%.

For `COc1ccc(C(=O)C2CCCN(C/C=C/c3ccccc3OC)C2)c(OC)c1` (centres undefined), the Potency is 18.4 µM (active). For `c1coc(CNc2nc3nonc3nc2NCc2ccco2)c1`, the “activation” value is 6.12%. On the same count and under the same terms, the result for `C#CCn1c(=NC(=O)CSC(C)=O)sc2cc(F)ccc21` reads 8.6%; that for `N#C/C(=C\c1ccncc1)c1nc2ccccc2o1`, 0.153%. As for `O=C1NC(=NCc2ccccc2)S/C1=C/c1ccc(O)cc1`, the Potency was 23.1 µM (active). Turning to `CC(C)NC(=S)N/N=C/c1cccs1`, the “activation” value is -1.16%.

In the case of `NC(=S)N/N=C/c1ccccc1OC(=O)c1cc2ccccc2oc1=O`, the “activation” value was 1.16%. The same measure, in the same setting: the result for `COc1ccc(N2C(=O)C(CC(=O)Nc3ccc(Cl)cc3)N(NC(=O)c3cccc(F)c3)C2=S)cc1` (centres undefined) reads 0.306%; that for `CC1CC(C)(C)n2c(O)c(N=NC(N)=S)c3cccc1c32` (centres undefined), 4.96%. Same read-out and setting: the result for `COc1ccc(C2CC(O)(c3ccccc3)Oc3cc(OC)c(OC)c(OC)c32)cc1` (centres undefined) reads 0.306%; that for `COCCCNC(=S)N/N=C/c1cccc(OC)c1O`, -1.16%.

Take `COCCCN=C1NN=C(c2cc(C)n(-c3ccccc3)c2C)CS1`: the “activation” value was 5.81%. Same read-out and setting: next, `CCOC(=O)c1ccccc1NC1c2ccccc2C(=O)N1C1CCN(C(=O)OCC)CC1` (centres undefined): -1.16%; `O=[N+]([O-])c1cc(Cl)c(O)c2ncccc12`: -1.16%; `CC(C)c1ccc(NC(=S)Nc2ccc3cn[nH]c3c2)cc1`: 0.306%. Turning to `COC(=O)COc1cccc2c(=O)n(CC(=O)Nc3ccc4c(c3)OCCO4)ccc12`, the “activation” value is 0%. Consider `O=c1[nH]c(CSc2ccccn2)nc2c1cnn2-c1ccccc1`, for which the Potency was 11.6 µM (active). Consider `NC(=S)n1[nH]c(-c2ccc([N+](=O)[O-])cc2)c(N=Nc2ccc(Cl)cc2)c1=O`, for which the “activation” value was -1.16%. With `Cc1cccc(NC(=S)NC(=O)C2CC2)c1`, the “activation” value is -1.16%.

Take `COc1c(O)cc(O)c2c(=O)cc(-c3ccccc3)oc12`: the “activation” value was 6.12%. On the same count and under the same terms, next, `CCOc1ccc(/C(CCC(=O)O)=N/NC(=S)NC(C)C)cc1`: 1.71%; `CC(=O)Nc1ccc(Nc2cc(C)nc3c(-c4ccccc4)c(C)nn23)cc1`: 2.33%; `N=c1n(Cc2ccccc2)c2ccccc2n1Cc1ccccc1`: 0.153%. With `NC(=S)N=Nc1c(O)n(CCCl)c2ccc(Cl)cc12`, the Potency is 32.6 µM (active).

Take `C/C(Cl)=C\Cn1c(O)c(N=NC(N)=S)c2ccccc21`: the “activation” value was 6.12%. On to `COc1cc(/C=N/NC(=O)c2cncc(Br)c2)cc([N+](=O)[O-])c1O`, for which the “activation” value was 0%.

With `CCC(NC(C)C)C(O)c1ccc(O)c2[nH]c(=O)ccc12` (centres undefined), the Potency is 0.0058 µM (active). With `O=C(CSc1cccc2cccnc12)N1CCCC1`, the “activation” value was 1.16%. Turning to `COc1cccc([C@@H]2Oc3ccc(Br)cc3C(=O)[C@H]2OC(=O)NC2CCCC2)c1`, the “activation” value was -1.16%. With `C=CC[n+]1c(-c2ccc(C)cc2)csc1NNC(=O)Nc1ccccc1`, the “activation” value is 0.306%. Still for that read-out and setting: next, `C=C(C)C(=O)OC1(C(F)(F)F)Oc2cc(C)ccc2NC1=O` (centres undefined): 0.306%; `Cc1ccc(Nc2nc(CSc3nnc(-c4ccccc4C)n3C)cs2)cc1`: 0.306%.

Take `CCCC(=O)NC(=S)Nc1ccc(Cl)cn1`: the “activation” value was 2.48%. Still for that read-out and setting: next, `O=C1C=CC(O)(c2cc(=O)c3c(O)cc(O)cc3o2)C=C1`: -1.16%; `C/C(=N/NC(=O)c1ccoc1C)c1ccc(NC(=O)C2CCCC2)cc1`: -1.16%. For `Oc1ccccc1/C=N/Nc1nc2ccccc2o1`, the “activation” value is 4.96%. As for `C=CCNC(=S)N/N=C(\C)c1cccc(NC(C)=O)c1`, the Potency was 23.1 µM (active). Regarding `CCC(NC(C)C)C(O)c1ccc(O)c(O)c1` (centres undefined), the Potency is 0.0065 µM (active).

For the compound `Cc1ccc(S(=O)(=O)N(Cc2ccc(Cl)cc2)c2ccccc2C(=O)NCc2ccco2)cc1`, the “activation” value was -1.01%. With `CNc1sc(C(=O)c2cccs2)c(N)c1-c1nc2ccccc2s1`, the “activation” value is -1.16%. In the case of `CCOC(=O)C1=C(C)N(c2ccc(OC)cc2)C(=O)/C1=C\c1ccc(O)c(OCC)c1`, the “activation” value is 2.48%.

As for `COc1cccc(NC(=S)N/N=C2\CC(C)(C)Oc3ccc(O)cc32)c1`, the Potency is 25.9 µM (active).

In the case of `Cn1c(SCC(=O)N/N=C/C=C/c2ccco2)nc2ccccc21`, the “activation” value was 0.153%. Same read-out and setting: the result for `CCNc1nc(NCC)nc(-n2nc(C)cc2C)n1` reads 9.76%. `CC(C)C(=O)COc1c2occc2cc2ccc(=O)oc12`: the Potency was 13 µM (active).

In the case of `S=c1ccc2ccccc2[nH]1`, the “activation” value is -1.16%. Still for that read-out and setting: next, `CCNC(=S)N/N=C/c1sccc1C`: 0%; `COc1cccc(/C=N/Nc2nc(-c3cccnc3)nc3ccccc23)c1`: -1.16%; `Cc1cc(C)n(-c2nc(NC(C)(C)C)nc(NC(C)(C)C)n2)n1`: -1.01%. On the same count and under the same terms, next, `COc1cnc(-c2ccccn2)nc1Sc1ccccc1Cl`: -1.16%. Turning to `CC(C)N(Cc1cc2ccccc2[nH]c1=O)C(=O)C1CCCCC1`, the “activation” value is 0.306%. The same measure, in the same setting: next, `O=C(O)/C(=C\c1ccco1)NC(=O)c1ccccc1`: -1.16%. On the same count and under the same terms, the result for `CCNC(=S)N/N=C/c1ccco1` reads 0%. As for `COc1ccc(C(C)NC(=O)c2ccc(Br)cc2)cc1OC` (centres undefined), the “activation” value is 4.96%. Still for that read-out and setting: the result for `CN(C)CCCn1c(SCC(=O)Nc2nccs2)nnc1-c1ccncc1` reads 1.16%; that for `COc1ccc(-c2c(-c3ccccc3)c(C(=O)C(=O)NCCCN(C)C)n3ccc4cc(OC)c(OC)cc4c23)cc1OC`, -1.16%.

Consider `CCCCC(=O)N1CCCC(c2nc(-c3cccc(OC)c3)no2)C1` (centres undefined), for which the “activation” value is -1.16%.

For the compound `C/C(CC(C)(C)C1CCCCC1)=N\NC(N)=S`, the “activation” value was -1.16%. Same read-out and setting: next, `CC(=O)Nc1ccc(NC(=O)Cn2nc(C(=O)Nc3ccc(C)cc3)ccc2=O)cc1`: -1.16%. On the same count and under the same terms, next, `COc1ccc2c(C)nc(Nc3nc(C)cc(C)n3)nc2c1`: -2.33%. Consider `CCOC(=O)c1cnc(-n2nc(C)cc2C)nc1NC`, for which the “activation” value is 1.16%. In the case of `CCN1CCN(C(=S)NC(=O)c2cccc(Br)c2)CC1`, the “activation” value was -1.16%. On to `NNc1ccc(Cl)nn1`, for which the “activation” value was 0.306%. For the compound `CCOC(=O)NC(=S)Nc1ccc(C(C)(C)C)cc1`, the “activation” value was 0.306%.

Take `O=C(O)CC1S/C(=N/N=C2CCCCC2)N(c2ccccc2)C1=O` (centres undefined): the “activation” value is -1.16%.

As for `COc1cccc(N2CCN(C(=O)/C=C/c3ccco3)CC2)c1`, the “activation” value was 0%. As for `Cc1cc(C(=O)CN2C(=O)NC3(CCCc4ccccc43)C2=O)c(C)n1C` (centres undefined), the “activation” value is 0%.

`CC(NCCc1ccc(O)cc1)C(O)c1ccc(O)cc1` (centres undefined): the Potency is 0.0116 µM (active).

`C/C(CCC1CC(C)(C)OC1=O)=N\NC(N)=S` (centres undefined): the “activation” value is -2.48%. Same read-out and setting: next, `O=c1[nH]c(CSc2cccc[n+]2[O-])nc2ccccc12`: 4.96%. `S=C(NN=C1CCN(Cc2ccccc2)CC1)NC1CCCCC1`: the “activation” value was -1.01%. In the case of `CCOC(=O)c1c(NC(=O)CSc2cccc[n+]2[O-])sc(C(=O)Nc2ccccc2)c1C`, the “activation” value was -1.16%. Regarding `O=c1c2cn[nH]c2nc(SCc2ccccc2F)n1-c1ccc(Br)cc1`, the “activation” value was 0%.

With `COC(=O)CSc1ccc2nnc(-c3ccc(OC)c(OC)c3)n2n1`, the Potency is 25.9 µM (active). Turning to `Oc1ccc(/C=N/NC(=S)NC2CC3CCC2C3)cc1` (centres undefined), the “activation” value was 7.28%. The same measure, in the same setting: next, `C=CCn1c(O)c(N=NC(=S)Nc2ccccc2F)c2cc(S(=O)(=O)N3CCOCC3)ccc21`: 0%. For the compound `C=CC[n+]1c(-c2ccc(OC)c(OC)c2)csc1NNC(=O)Nc1ccccc1`, the Potency is 10.3 µM (active). `NC(=S)N/N=C/c1ccc(-c2cccc([N+](=O)[O-])c2)o1`: the Potency was 20.6 µM (active). As to `Cc1ccc(CNc2ccc(O)cc2)cc1`, the “activation” value is 0.153%. On to `NC(=S)N/N=C1\CC(c2ccc3c(c2)OCCCO3)Oc2ccc(F)cc21` (centres undefined), for which the Potency was 11.6 µM (active). For `S=c1nc(-c2ccccc2)[nH]c2ccccc12`, the Potency is 32.6 µM (active).

Consider `C=CCn1c(CSc2nc3ccccc3s2)n[nH]c1=S`, for which the Potency is 25.9 µM (active).

For `Cc1cc(C)nc(-n2nc(C)cc2NC(=O)CN2CCCC2)n1`, the Potency was 20.6 µM (active). `COc1cc(CNc2ccc(O)cc2)cc(Br)c1OCc1ccccc1`: the Potency was 14.6 µM (active). Consider `CC(=C/c1ccccc1)/C=N/n1c(C)n[nH]c1=S`, for which the Potency is 25.9 µM (active).

Regarding `Cc1cc(N)n(Cc2cccs2)n1`, the “activation” value is 0.306%. Regarding `CC1CCC(NC(=O)c2ccc(S(C)(=O)=O)cc2)CC1` (centres undefined), the Potency was 29.1 µM (active). For the compound `CCN(CC)c1cc(C(F)(F)F)nc(-c2ccccn2)n1`, the “activation” value was -1.16%. The same measure, in the same setting: the result for `O=[N+]([O-])c1cc(Br)cc(C=Nc2ccc3c(c2)OCO3)c1O` reads 0%.

With `O=C(NCCN1CCOCC1)c1ccccc1Cl`, the Potency is 20.6 µM (active).

`O=C(NCCOc1cccnc1)C1CCC(=O)N(Cc2ccccc2F)C1` (centres undefined): the Potency was 9.2 µM (active). For `O=C(Oc1c(Cl)cc(Cl)c2cccnc12)c1ccco1`, the “activation” value is -2.33%. The same measure, in the same setting: the result for `CCOC(=O)C1(O)CC(C)=NN1C(=O)c1cccc(Cl)c1` (centres undefined) reads -1.16%; that for `Cc1cccc(NC(=S)NCc2ccco2)n1`, 0%; that for `C[C@@H](NC(=O)c1coc(=O)c(Br)c1)c1ccccc1`, 1.16%.

For `Cc1ccc2c(c1)[C@H]1[C@H](CO2)[C@H](c2ccccc2)[C@]2(C)C(=O)Nc3ccccc3C(=O)N12`, the “activation” value was 0.459%. On the same count and under the same terms, the result for `C/C(=N\NC(=S)NC(C)C)c1ccc(Cl)s1` reads -0.153%.

Regarding `C[C@H](CO)N1C[C@H](C)[C@@H](CN(C)Cc2ccccc2)Oc2c(NC(=O)Cc3ccccc3)cccc2C1=O`, the “activation” value is 0.306%. The same measure, in the same setting: the result for `COc1ccc(NC(=S)NC(=O)c2ccc3c(c2)OCCO3)cc1` reads -0.857%. As for `CCCc1cc(SCC(=O)Nc2c(C)n(C)n(-c3ccccc3)c2=O)n2c(nc3ccccc32)c1C#N`, the “activation” value was -2.33%. On the same count and under the same terms, the result for `COC(=O)C1=C(C)N(Cc2ccc(C)cc2)C(=O)/C1=C\c1ccc(O)c(OC)c1` reads 3.64%; that for `COc1cccc(NC(=S)NN=C2CCCCCC2)c1`, -1.01%; that for `COc1ccc(NC(=S)Nc2cccc(C)n2)cc1`, 2.33%. `COc1ccc(/C=C/c2ccc3cccc(O)c3n2)c(OC)c1OC`: the “activation” value is -1.01%.

On to `CCc1cc(C(=O)N(CC(C)C)c2c(N)n(Cc3ccccc3)c(=O)[nH]c2=O)sc1C`, for which the “activation” value is -1.01%. The same measure, in the same setting: next, `O=C(CNC(=O)C(c1ccccc1)c1ccccc1)N/N=C\c1cccc(O)c1`: -0.857%. The same measure, in the same setting: next, `Clc1ccc(OCc2nc(-c3ccccn3)n[nH]2)cc1`: 0%.

With `CNc1sc(C(=O)c2ccccc2F)c(N)c1-c1nc2ccccc2s1`, the Potency is 18.4 µM (active).

On to `CC1CCCC/C1=N\NC(=S)NCCc1ccccc1` (centres undefined), for which the “activation” value was -1.16%. Still for that read-out and setting: the result for `Cc1ccc(N=C2NC(=O)/C(=C/C=C/c3ccco3)S2)cc1` reads 11.8%.
